Measurements: PubChem BioAssay (NCATS)
Inconclusive results are not listed. Activity calls are given as the source filed them. Calls come from the whole dose curve; as a rule, active = well fitted curve in the direction sought with a large enough effect; inconclusive = small, poorly fitted or top-dose-only effect, or another doubt; inactive = no such curve, though single readings can be large; an effect the other way counts as inactive or inconclusive.

Legend:
[1] = BET inhibitor-based combinations targeting novel dependencies in MECOM-rearranged (r) AML: SET-2 cell line (AID 2202231); details: SET-2 AML cells viability, CellTiter-Glo luminescence, 48 h; viability: stronger effect = lower value, concentration not given here; note: nearly all actives have a fitted effect of over 35% in size;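 for viability: plate controls were DMSO treated cells for no effect and wells without cells for full effect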
How it was run: (§1)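 Viability of cells (500 per well) is scored by luminescent CellTiter-Glo at 48 hr post-dosing. Eleven-point titrations are normalized to DMSO and empty controls and reduced to AUC values.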

[2] = BET inhibitor-based combinations targeting novel dependencies in MECOM-rearranged (r) AML: OCI-AML3 cell line (AID 2202232); details: Potency: OCI-AML3 viability; note: nearly all actives have a fitted effect of over 35% in size;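 for viability (% of control): series mostly up to about 46 µM; plate controls were DMSO vehicle wells for no effect and wells without cells for full effect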
How it was run: as §1

[3] = BET inhibitor-based combinations targeting novel dependencies in MECOM-rearranged (r) AML: MV-4-11 cell line (AID 2202233); note: nearly all actives have a fitted effect of over 45% in size;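 for viability, % of control: plate controls were DMSO for no effect and blank wells for full effect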
How it was run: (§2)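 Using pin-tool transfer, drugs were added in 11 doses to cells (500/well), incubated 48 hr, and assessed with CellTiter-Glo. Z-AUC is a mean-centring transformation applied separately to each screened line.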

[4] = BET inhibitor-based combinations targeting novel dependencies in MECOM-rearranged (r) AML: HNT-34 cell line (AID 2202234); note: nearly all actives have a fitted effect of over 35% in size;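 for viability (% of control): plate controls were vehicle wells for no effect and cell-free wells for full effect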
How it was run: as §2

[5] = BET inhibitor-based combinations targeting novel dependencies in MECOM-rearranged (r) AML: UCSD-AML1 cell line (AID 2202235); note: nearly all actives have a fitted effect of over 40% in size;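 for viability (% of control): series mostly up to about 46 µM; plate controls were DMSO vehicle wells for no effect and blank wells for full effect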
How it was run: as §2

[6] = BET inhibitor-based combinations targeting novel dependencies in MECOM-rearranged (r) AML: AML-191 cell line (AID 2202236; note: nearly all actives have a fitted effect of over 35% in size;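 for viability (% of control): plate controls were vehicle wells for no effect and wells without cells for full effect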)
How it was run: as §1

[7] = BET inhibitor-based combinations targeting novel dependencies in MECOM-rearranged (r) AML: AML-194 cell line (AID 2202237; note: nearly all actives have a fitted effect of over 40% in size;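 for viability (% of control): plate controls were vehicle wells for no effect and wells without cells for full effect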)
How it was run: as §1
Potency is the fitted concentration of half-maximal effect.

CC(C)(O)[C@H]1CC[C@@](C)([C@H]2[C@@H](O)C[C@@]3(C)[C@@H]4C[C@H](O[C@@H]5O[C@H](CO)[C@@H](O)[C@H](O)[C@H]5O)[C@H]5C(C)(C)[C@@H](O[C@@H]6OC[C@@H](O)[C@H](O)[C@H]6O)CC[C@@]56C[C@@]46CC[C@]23C)O1
inactive: viability [1] 118% | Potency [2] | Potency [3] | Potency [4] | Potency [5] | Potency [6] | Potency [7]

C=CCNc1c(O)cc2c(O)c1C[C@@H](C)C[C@H](OC)[C@H](O)[C@@H](C)/C=C(/C)[C@H](OC(N)=O)[C@@H](OC)/C=C\C=C(\C)C(=O)N2
active: Potency [1] 4680 nM | Potency [2] 742 nM | Potency [3] 148 nM | Potency [4] 4170 nM | Potency [5] 1320 nM | Potency [6] 5900 nM | Potency [7] 3320 nM

CCCCCN(C)CCC(O)(P(=O)(O)O)P(=O)(O)O
inactive: viability [1] 124% | viability (% of control) [2] 118% [at 5.12 µM] | viability, % of control [3] 131% [at 5.12 µM] | viability (% of control) [4] 109% [at 5.12 µM] | viability (% of control) [5] 109% [at 5.12 µM] | viability (% of control) [6] 111% [at 5.12 µM] | viability (% of control) [7] 115% [at 5.12 µM]

Cc1c[nH]c2nc(Nc3ccc(N4CCN(C)CC4)c(F)c3)nc(-c3cccc(CC#N)c3)c12
active: Potency [1] 2630 nM | Potency [2] 2950 nM | Potency [3] 33.2 nM | Potency [4] 662 nM | Potency [5] 742 nM | Potency [6] 742 nM | Potency [7] 833 nM

C=CC(=O)Nc1cccc(Oc2nc(Nc3ccc(N4CCN(C)CC4)cc3)nc3ccsc23)c1
active: Potency [1] 26300 nM | Potency [2] 10500 nM | Potency [3] 8330 nM | Potency [4] 8330 nM | Potency [5] 9340 nM | Potency [6] 23500 nM | Potency [7] 14800 nM

O=C([O-])C[O-].[Pt+2]
inactive: viability [1] 115% | Potency [2] | Potency [3] | Potency [4] | Potency [5] | Potency [6] | Potency [7]

O=C(CCc1ccc(O)cc1)c1c(O)cc(O)cc1O[C@@H]1O[C@H](CO)[C@@H](O)[C@H](O)[C@H]1O
inactive: viability [1] 76.1% | Potency [2] | Potency [3] | Potency [4] | Potency [5] | Potency [6] | Potency [7]

CCC(=O)OCC(=O)C1(OC(=O)CC)C(C)CC2C3CCC4=CC(=O)C=CC4(C)C3(F)C(O)CC21C (stereo unspecified)
inactive: viability [1] 109% | Potency [2] | Potency [3] | Potency [4] | Potency [5] | Potency [6] | Potency [7]

CN1C(C(=O)Nc2ccccn2)=C(O)c2sccc2S1(=O)=O
inactive: viability [1] 113% | Potency [2] | Potency [3] | Potency [4] | Potency [5] | Potency [6] | Potency [7]

Cc1nc2cccc(N)c2c(=O)n1C1CCC(=O)NC1=O (stereo unspecified)
inactive: viability [1] 109% | Potency [2] | Potency [3] | Potency [4] | Potency [5] | Potency [6] | Potency [7]

O=C1NC(=O)[C@@H](c2c[nH]c3ccccc23)[C@H]1c1cn2c3c(cccc13)CCC2
active: Potency [1] 2350 nM | Potency [2] 1180 nM | Potency [3] 1320 nM | Potency [4] 934 nM | Potency [5] 1050 nM | Potency [6] 934 nM | Potency [7] 934 nM

COc1cc(=C2C=c3ccccc3=N2)[nH]/c1=C/c1[nH]c(C)cc1C
active: Potency [1] 4170 nM | Potency [2] 2630 nM | Potency [3] 2350 nM | Potency [4] 3720 nM | Potency [5] 3320 nM | Potency [6] 2350 nM | Potency [7] 5900 nM

COc1ccc(-c2oc3c(CC=C(C)C)c(OC4O[C@H](CO)[C@@H](O)[C@H](O)[C@H]4O)cc(O)c3c(=O)c2OC2O[C@@H](C)[C@H](O)[C@@H](O)[C@H]2O)cc1 (stereo partly specified)
inactive: viability [1] 116% | Potency [2] | Potency [3] | Potency [4] | Potency [5] | Potency [6] | Potency [7]

COc1ccc(N2C(=O)N(c3c(C)cccc3Cl)Cc3cnc(Nc4ccc(C5CCN(C)CC5)cc4OC)nc32)nc1
active: Potency [1] 16600 nM | Potency [2] 16600 nM | Potency [3] 2950 nM | Potency [4] 1660 nM | Potency [5] 13200 nM | Potency [6] 16600 nM | Potency [7] 18600 nM

CCO[C@@H]1OC(=O)C[C@@H]1NC(=O)[C@@H]1CCCN2C(=O)CC[C@H](NC(=O)c3nccc4ccccc34)C(=O)N12
inactive: viability [1] 125% | Potency [2] | Potency [3] | Potency [4] | Potency [5] | Potency [7]

CC1=NN(c2ccc(C(=O)O)cc2)C(=O)/C1=C/c1ccc(-c2cc(C)c(C)cc2[N+](=O)[O-])o1
inactive: viability [1] 112% | Potency [3] | Potency [4] | Potency [5] | Potency [6] | Potency [7]
active: Potency [2] 235 nM
